Bioassay records from PubChem.
MCF10A rerep – DNA re-replication induction in MCF 10a cells | MCF 10A DNA re-replication, Hoechst nuclear intensity, 48 h | actives 2.9% (n = 350,000) | Potency, µM (titrated, usually from 46.1 µM), hits mostly activators; also: nearly all actives have a fitted effect of over 50% in size
A-T KAP1 phos – potential ataxia-telangiectasia treatment; AID 485349; Potency, µM (titrated, usually from 57.5 µM), most hits filed as activators; F2112 A-T fibroblasts, KAP-1 phosphorylation AlphaLISA; neocarzinostatin DNA damage 30 min before lysis; actives 0.19% (n = 320,000); also: nearly all actives have a fitted effect of over 45% in size
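hTERT-immortalized A-T patient fibroblasts (F2112), 500 cells/well in OPTI-MEM, 1% FBS, got compounds for 60 min, then NCS for 30 min at 37C. Lysates were then assayed for phospho-KAP-1 by AlphaLISA (anti-pKAP1 donor, anti-KAP1 acceptor beads), 6 hr at 25C.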
Integrin act MD – integrin-mediated muscular dystrophy alleviation activation; alpha7betagal myoblasts, beta-gal FDG fluorescence, 48 h; actives 0.064% (n = 350,000); Potency, µM (series often up to 38.3 µM), usual class: activators; also: nearly all actives have a fitted effect of over 60% in size
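alpha7betagal+/- myoblasts (passage 13, 250/well) treated 48 h at 37C with compounds at 1:260 dilution of DMSO stock. Lysed, then beta-galactosidase activity read as FDG fluorescence (ex 480/em 540) after 30 min, with pre-read for autofluorescence.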
SW480 rerep – DNA re-replication induction in SW480 cells; SW480 DNA re-replication, Hoechst DNA content imaging, 48 h; actives 1.8% (n = 340,000); AID 624297; Potency, µM (series often up to 46.1 µM), most hits filed as activators; also: nearly all actives have a fitted effect of over 55% in size
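Readout is total intensity of Hoechst-stained nuclei, excited at 405 nm and collected at 500-530 nm. Compound treatment lasted 48 hr at 37 C in 5% CO2 before staining.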
Mito fusion act – mitochondrial division inhibition or fusion activation | actives 0.23% (n = 320,000) | S. cerevisiae fusion-defective mutant growth rescue, CellTiterGlo 48 h | AID 485298 | Potency, µM (highest dose often 46.1 µM), hits mostly activators; also: nearly all actives have a fitted effect of over 45% in size
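Growth-rescue viability read-out: after 48 h at the non-permissive 37C in glycerol/ethanol YPEG, yeast mitochondrial fusion mutants are measured by CellTiterGlo luminescence; compounds (23 nl pinned per well) restoring growth score as division inhibitors or fusion activators.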
Hits are given with their value; - = inactive; ? = inconclusive; . = no result given; [ ] = dose if it differs, or a comment. Only some compounds are listed: those with a hit (about 4.2% of all), similar ones and a draw of the others. Calls follow the shape of the dose curve; as a rule, active = well fitted activation curve with a large enough effect; inconclusive = small, poorly fitted or top-dose-only effect; inactive = no such curve, though single readings can be large or run the other way.

SMILES | MCF10A rerep | A-T KAP1 phos | Integrin act MD | SW480 rerep | Mito fusion act
COc1ccc(Cn2c(O)c(C=Nc3ccccc3)c3ccccc3c2=O)cc1 | - | - | - | - | -
Cc1ccc(C(C(=O)NCc2ccc(F)cc2)N(Cc2ccco2)C(=O)c2snc(C(N)=O)c2N)o1 (stereo not given) | 16µM | - | - | - | -
CCOC(=O)C(=CNc1ccc(-c2ccco2)c(Cl)c1)C(=O)OCC | 21µM | - | - | - | -
COc1ccccc1N(CC(=O)NCCSCc1cccc(C)c1)S(=O)(=O)c1ccccc1 | 18.4µM | - | - | - | -
O=S(=O)([N-]c1nc2ccccc2nc1-n1cc[n+](Cc2ccccc2)c1)c1ccc(Cl)cc1 | 18.4µM | 20µM | - | 18.4µM | -
CCOC(=O)c1ccccc1NC1c2ccccc2C(=O)N1C1CCN(C(=O)OCC)CC1 (stereo not given) | - | - | - | - | 35µM
N#C/C(=C\c1ccccc1[N+](=O)[O-])C(=O)NCc1ccccc1 | ? | - | - | ? | -
C=C(NC(=O)C(=C)NC(=O)c1csc(C2=NC3c4csc(n4)C4NC(=O)c5csc(n5)C(C(C)(O)C(C)O)NC(=O)C5CSC(=N5)/C(=C/C)NC(=O)C(C(C)O)NC(=O)c5csc(n5)C3(CC2)NC(=O)C(C)NC(=O)C(=C)NC(=O)C(=C)NC(=O)C(C(C)C)NC2C=Cc3c(C(C)O)cc(nc3C2O)C(=O)OC4C)n1)C(N)=O (stereo not given) | ? | . | - | 1.2µM | .
CCOc1ccccc1C1c2cc3c(cc2OC(C)(N2CCCC2)C1C)OCO3 (stereo not given) | - | . | - | ? | .
COc1ccccc1/C=C/C(=O)NC(=S)NC(C)C | ? | - | - | 16µM | -
N#Cc1ccc2c(c1)C[C@]1(CCCCN3C(=O)c4ccccc4C3=O)OC3=C(C(=O)OC4(CCCCC4)C3)C2O1 | . | -[11.5 µM] | . | . | -[9.22 µM]
O=C(C1=COCCO1)N1CCN(S(=O)(=O)c2cccc(F)c2)CC1 | - | - | ? | - | -
CCc1ccc(S(=O)(=O)/N=C2/C=C(Sc3ncn[nH]3)C(=O)c3ccccc32)cc1 | 3.3µM | - | - | 4.6µM | -
COc1ccc(CCN2C(=S)NC3CC2(C)Oc2ccc([N+](=O)[O-])cc23)cc1OC (stereo not given) | - | . | -[7.66 µM] | 16µM | -
Cc1ccc(S(=O)(=O)N2CCC(C(=O)OCC(=O)N3CCCC(C)C3)CC2)cc1C (stereo not given) | - | - | - | - | -
CCOC(=O)c1cc(C(=O)OCC)c(=O)[nH]c1N1CCCC1 | - | - | - | - | -
CC(C)(C)c1cc(C2COC(=O)COCCOCC(=O)OCCOCCO2)cc(C(C)(C)C)c1O (stereo not given) | - | . | - | - | .
O=C(Nc1ccc(F)cc1F)c1cccc(C(=O)Nc2ccc(F)cc2F)n1 | 6.5µM | - | - | 16µM | -
Cc1cc(C)c(C#N)c(SCC(=O)C2CC2)n1 | ? | - | - | 21µM | -
COc1ccc(-c2oc3cccnc3c2C#CC2(O)CCCCC2)cc1 | 18µM | - | - | - | -
CC(=O)Nc1cccc(OCc2cnc(Cl)s2)c1 | 0.15µM | - | - | - | -
COc1ccc2c(c1)NC(c1cc(Cl)cc(Cl)c1O)c1cccn1-2 (stereo not given) | - | - | - | - | -
O=C(CN1CCN(CC(=O)Nc2ccccc2Cl)CC1)NCC1(N2CCCCC2)CCCCC1 | - | - | - | - | -
CC1CN(c2nc3ccccc3cc2-c2ccccc2)CC(C)O1 (stereo not given) | 20.6µM | ? | - | - | -
COCc1ccc(C(=O)NCC2(N3CCCCC3)CCCCC2)cc1 | - | - | - | - | -
SMILES | MCF10A rerep | A-T KAP1 phos | Integrin act MD | SW480 rerep | Mito fusion act
C=CC(=O)N1c2ccccc2Sc2ccc(NC(=O)OCC)cc21 | 6.51µM | . | - | ? | .
Cc1noc(C)c1S(=O)(=O)N(C)C[C@@H]1OCc2cnnn2CCCC(=O)N([C@H](C)CO)C[C@@H]1C | . | . | - | . | .
COc1ccc(C(=O)Nc2nc3ccccc3[nH]2)cc1 | - | - | - | ? | -
COc1ccc(C(C[N+](=O)[O-])C2(c3ccc(OC)c(OC)c3)C(=O)c3ccccc3C2=O)cc1 (stereo not given) | ? | - | - | 3.26µM | -
O=C(CCn1c(=O)c2cccn2c2cccnc21)NCCCN1CCN(c2ccc(F)cc2)CC1 | . | . | - | . | .
Cc1ccc(NC(=O)COC(=O)CCc2c(C)nc3ncnn3c2C)cc1C | - | - | - | - | .
CC(C)NC(=O)c1cc2c(=O)n3ccccc3nc2s1 | - | - | - | - | -
CCCc1nc2oc3c(Cl)ncnc3c2c2c1CCCC2 | ? | - | - | - | -
NC(=O)NN=C1C2CCCC1C(c1ccccc1)NC2c1ccccc1 (stereo not given) | - | - | ? | - | -
O=C(Nc1ccc(N2CCN(C(=O)c3cccs3)CC2)cc1)c1cccc(F)c1 | ? | - | - | ? | -
CCOC(=O)C1(CCCc2ccccc2)CCN(C(=O)CCC2=NNC(=O)CC2)CC1 | - | - | - | - | -
